Compound activity deposited in PubChem by National Center for Advancing Translational Sciences (NCATS).
Pf growth 48h: P. falciparum growth inhibition at 48 hours (one generation); P. falciparum luciferase growth in erythrocytes, 48 h; Potency, µM (series often up to 28.7 µM), without a hit: at the top dose activity change, negative = inhibition, hits mostly inhibitors; 310,000 compounds, 5.9% hits; further: potency means the concentration at half of the fitted maximal effect; on the % scale 0 is the no-effect control and ±100 the full control effect
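Compounds are pin-transferred into medium, infected erythrocytes (2% hematocrit, 0.1% parasitemia final) are added, and plates sit one parasite generation at 37 C in 5% CO2. Detection reagent is then added and luminescence measured.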
Cycloheximide cs: affects cycloheximide protein synthesis inhibition readout, counter-screen; cell reporter, cycloheximide protein synthesis inhibition counterscreen; max response, %; 300,000 compounds, 12% hits; in the data active means max response mostly above about 13%, no sharp cut-off; inactive means mostly below about 14%; further: read at 38.3 µM for the half of the compounds with a filed dose; 0% is about no effect
Shiga inhibitor: Shiga toxin inhibition; Vero cells, Shiga toxin protein synthesis inhibition reporter; 290,000 compounds, 9.2% hits; inhibition, % at 38.7 µM; AID 2315; in the data active means inhibition mostly above about 28%, no sharp cut-off; inactive means mostly below about 43%; further: 0% is about no effect
Pf growth 96h: P. falciparum growth inhibition at 96 hour, primary screen for plastid delayed-death inhibitors; Potency, µM (doses to about 28.7 µM), for the others: top-dose activity change, negative = inhibition, usual class: inhibitors; P. falciparum luciferase reporter growth, 96 h; AID 504834; 320,000 compounds, 6.9% hits; further: potency means the concentration at half of the fitted maximal effect; on the % scale 0 is the no-effect control and ±100 the full control effect
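P. falciparum expressing integrated firefly luciferase, in erythrocytes at 2% hematocrit, 0.05% parasitemia, incubated with compounds 96 h at 37 C, 5% CO2. Growth inhibition read as loss of luminescence; two-generation exposure targets delayed-death apicoplast inhibitors.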
LmPK inh: blocks Leishmania mexicana pyruvate kinase activity; purified LmPK, Kinase-Glo ATP luminescence, 1 h; Potency, µM (highest dose often 57.5 µM), inactives show top-dose activity change, negative = inhibition, most hits filed as inhibitors; 290,000 compounds, 0.37% hits; AID 1721; further: potency means the concentration at half of the fitted maximal effect; on the % scale 0 is the no-effect control and ±100 the full control effect
Target sequence (Q27686 whole entry, looked up): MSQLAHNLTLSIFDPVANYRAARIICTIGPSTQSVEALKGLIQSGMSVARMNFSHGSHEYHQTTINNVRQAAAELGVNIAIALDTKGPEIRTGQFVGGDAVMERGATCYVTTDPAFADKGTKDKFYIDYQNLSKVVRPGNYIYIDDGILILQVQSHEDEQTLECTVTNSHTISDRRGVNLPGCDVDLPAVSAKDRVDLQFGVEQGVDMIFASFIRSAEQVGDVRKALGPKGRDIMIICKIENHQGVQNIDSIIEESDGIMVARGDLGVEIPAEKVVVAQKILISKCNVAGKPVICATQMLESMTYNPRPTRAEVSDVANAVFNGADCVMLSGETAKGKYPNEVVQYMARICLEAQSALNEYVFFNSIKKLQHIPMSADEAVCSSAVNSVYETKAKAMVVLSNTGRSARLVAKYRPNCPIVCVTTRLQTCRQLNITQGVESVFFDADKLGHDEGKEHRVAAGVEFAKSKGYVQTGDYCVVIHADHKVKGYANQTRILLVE
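0.1 nM LmPK, 0.5 mM PEP, 0.1 mM ADP; 50 mM imidazole pH 7.2, 7 mM MgCl2, 50 mM KCl; 1 h RT. Kinase-Glo luminescence readout, normalized to no-enzyme (full inhibition) and uninhibited wells.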
Starred values were filed as active, the others as inactive; [ ] = another dose, or the depositor's remark. In the library only some 22% were active in any assay of this set; here they are far more common. Unless noted, the call rests on the fitted dose curve; in most records, active means well fitted inhibition curve with a large enough effect; inconclusive means small, poorly fitted or top-dose-only effect, or another doubt; inactive means no such curve, though single readings can be large or run the other way.

What do the screens show for `CCC(=O)Nc1ccc(Br)cn1`?
Pf growth 48h: 7%; Cycloheximide cs: 11; Shiga inhibitor: -5; Pf growth 96h: 7%; LmPK inh: 9%

What do the screens show for `CCN(CC(=O)NCc1ccccc1Cl)CC(=O)Nc1c(F)cccc1F`?
Pf growth 48h: -11%; Cycloheximide cs: -2; Shiga inhibitor: 9; Pf growth 96h: 28%; LmPK inh: -6%

Results for Cc1ccc(N2C(=O)N(CC(=O)C(C)(C)C)c3ccccc3S2(=O)=O)cc1 ?
Pf growth 48h: inconclusive; Cycloheximide cs: -2; Shiga inhibitor: -3; Pf growth 96h: inconclusive; LmPK inh: 7%

How did COc1cc(NC(=O)CN2CCN(S(=O)(=O)c3ccc(C(C)C)cc3)CC2)cc(OC)c1 do in these assays?
Pf growth 48h: inconclusive; Cycloheximide cs: 4; Shiga inhibitor: -20; Pf growth 96h: 31%; LmPK inh: 0%

Results for Cc1ccc(S(=O)(=O)N2CCOCC2)cc1C(=O)OCC(=O)N1c2ccccc2NC(=O)C1(C)C ?
Pf growth 48h: -19%; Cycloheximide cs: 7; Shiga inhibitor: -17; LmPK inh: 4%

What do the screens show for `O=C(c1ccc2c(c1)OCO2)N1CCN(S(=O)(=O)c2ccc(Cl)cc2)CC1`?
Pf growth 48h: inconclusive; Cycloheximide cs: 6; Shiga inhibitor: -4; Pf growth 96h: 6%; LmPK inh: 8%

Results for CCOC(=O)N1CCC(NC(=O)c2cc3cc4cc(OC)ccc4nc3o2)CC1 ?
Pf growth 48h: 2.9µM*; Cycloheximide cs: -2; Shiga inhibitor: -5; Pf growth 96h: 7.4µM*; LmPK inh: 0%

What do the screens show for `CCC(C)(C)n1nnnc1C(c1cccs1)N1CCCCC1` (stereo not given)?
Pf growth 48h: -16%; Cycloheximide cs: -2; Shiga inhibitor: -8; Pf growth 96h: 8%; LmPK inh: -6%

Results for NC(N)=NC(N)=Nc1ccc(SC(F)(F)F)cc1 ?
Pf growth 48h: 15µM*; Cycloheximide cs: -4; Shiga inhibitor: -8; Pf growth 96h: 3.3µM*; LmPK inh: -1%

Results for C=CCSC1=N/C(=C\c2ccc(C(=O)O)cc2)C(=O)S1 ?
Pf growth 48h: 12%; Cycloheximide cs: -3; Shiga inhibitor: -9; Pf growth 96h: 0%; LmPK inh: 3%

What do the screens show for `O=C(N/N=C/c1ccc[nH]1)c1cc2ccccc2cc1O`?
Pf growth 48h: inconclusive; Cycloheximide cs: 31*; Shiga inhibitor: 78*; Pf growth 96h: 1%; LmPK inh: 6%

Results for Cc1nn(-c2ccccc2Cl)c(Cl)c1/C=N/Nc1cccc(C(=O)O)c1 ?
Pf growth 48h: 42%; Cycloheximide cs: 64*; Shiga inhibitor: 70*; Pf growth 96h: 101%; LmPK inh: 0%

What do the screens show for `O=C(N/N=C/c1ccc(Cl)cc1)c1sccc1OCc1ccc(F)cc1`?
Pf growth 48h: inconclusive; Cycloheximide cs: 27*; Shiga inhibitor: -2; Pf growth 96h: 9.3µM*; LmPK inh: 8%

What do the screens show for `O=C(NNC(=O)c1ccco1)c1csc(N2CCOCC2)n1`?
Pf growth 48h: 13%; Pf growth 96h: 16%

What do the screens show for `CCNc1nc(NCC)nc(NS(=O)(=O)c2ccc(N)cc2)n1`?
Pf growth 48h: 4%; Cycloheximide cs: -1; Shiga inhibitor: -6; Pf growth 96h: 15%; LmPK inh: 0%

Results for Cc1sc2nc(SCC(=O)NCc3ccco3)n(C)c(=O)c2c1C ?
Pf growth 48h: -6%; Cycloheximide cs: -1; Shiga inhibitor: -9; Pf growth 96h: -1%; LmPK inh: 4%

Results for O=C1CC(=O)Nc2cc(S(=O)(=O)Nc3ccc(Cl)c(C(F)(F)F)c3)ccc2N1 ?
Pf growth 48h: -16%; Cycloheximide cs: 2; Shiga inhibitor: 2; Pf growth 96h: 21%; LmPK inh: -1%

How did CCn1c(CN2CCN(C(c3ccccc3)c3ccccc3)CC2)nc2c1c(=O)n(C)c(=O)n2C do in these assays?
Cycloheximide cs: -3; Shiga inhibitor: -4; Pf growth 96h: 3.3µM*; LmPK inh: 1%

What do the screens show for `Cc1cc(OI)c(C(C)C)cc1-c1cc(C(C)C)c(OI)cc1C`?
Pf growth 48h: inconclusive; Cycloheximide cs: -3; Shiga inhibitor: -5; Pf growth 96h: 6.7µM*

Results for CCCCC(=O)NC(c1ccccc1OC)c1ccc2cccnc2c1O (stereo not given) ?
Pf growth 48h: 1.9µM*; Cycloheximide cs: -1; Shiga inhibitor: 2; Pf growth 96h: 2.1µM*; LmPK inh: 0%

What do the screens show for `O=C(Cc1ccc2c(c1)OCCO2)Nc1cc(C(F)(F)F)ccc1N1CCOCC1`?
Pf growth 48h: 15µM*; Pf growth 96h: inconclusive

What do the screens show for `CCCCCCN1C2=NCCCN2c2ccccc21`?
Pf growth 48h: inconclusive; Cycloheximide cs: -2; Shiga inhibitor: -6; Pf growth 96h: 12µM*; LmPK inh: -2%

What do the screens show for `Cc1csc2ncnc(N3CCN(C(=S)Nc4ccc(F)cc4F)CC3)c12`?
Pf growth 48h: 18%; Cycloheximide cs: -2; Shiga inhibitor: 18; Pf growth 96h: 47%; LmPK inh: -3%

What do the screens show for `COc1ccc(-c2cc(C(=O)O)nc3ccc4ccccc4c23)cc1OC`?
Pf growth 48h: 123%; Cycloheximide cs: 18*; Shiga inhibitor: 41*; Pf growth 96h: inconclusive; LmPK inh: 6%

What do the screens show for `CCn1cc(C(=O)N2CCc3ccccc32)c(=O)c2cc(S(=O)(=O)N3CCCC3)ccc21`?
Pf growth 48h: inconclusive; Cycloheximide cs: -3; Shiga inhibitor: -15; Pf growth 96h: 12µM*; LmPK inh: 1%

What do the screens show for `O=C(N/N=C/c1cccc(Oc2ccccc2)c1)c1ccccc1F`?
Pf growth 48h: inconclusive; Cycloheximide cs: 73*; Shiga inhibitor: active; Pf growth 96h: inconclusive; LmPK inh: 6%

What do the screens show for `COc1ccc(NC(=O)Nc2ccc(F)cc2F)cc1`?
Pf growth 48h: 160%; Cycloheximide cs: 38*; Shiga inhibitor: 68*; Pf growth 96h: -15%[5.75 µM]; LmPK inh: inconclusive

Results for CCC(=O)Nc1nc2ccc3nc(C)sc3c2s1 ?
Pf growth 48h: inconclusive; Cycloheximide cs: 55*; Shiga inhibitor: 62*; Pf growth 96h: inconclusive; LmPK inh: 0%

Results for COc1ccccc1C(=O)NCc1ccccn1 ?
Pf growth 48h: 8%; Cycloheximide cs: 1; Shiga inhibitor: 2; Pf growth 96h: 25%; LmPK inh: -13%

What do the screens show for `O=C(Nc1ccc(S(=O)(=O)N2CCCCC2)cc1)c1ccc(F)cc1`?
Pf growth 48h: -11%; Cycloheximide cs: -2; Shiga inhibitor: 19; Pf growth 96h: -7%; LmPK inh: -9%
